Hits are enriched below; roughly 1.8% of the tested compounds scored in any of these assays.
DENV2 CPE = inhibitors of DENV2 cytopathic effect, primary screen, cell-based, plate reader, single concentration. AID 651640, 2012. DENV2-infected cells, cytopathic effect rescue. CPE inhibition, % at 9.99 µM. 350,000 tested, 1.7% active; in the data active means CPE inhibition above about 20%, passing the limit was not always enough; inconclusive means no clear call, values can overlap the other calls; tested in BHK-21 cells;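 further: 0% = median of neutral control wells and 100% = median of positive control wells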
PDI turbidity = inhibitors of human PDI, primary screen, biochemical, turbidity, single point, plate reader; 350,000 tested, 0.052% active; PDI insulin aggregation turbidity, A650, 90 min; inhibition, % at 10 µM; Protein disulfide-isomerase (Homo sapiens), P07237;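 active means mean inhibition across replicates of 30% or more, whatever share of single replicates reach that level; inconclusive means mean inhibition below 30% while every single replicate reaches 30%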
ERp5 block = inhibitors of ERp5-driven insulin aggregation, primary screen, biochemical, turbidity, absorbance 650 nm, single point. AID 651711, 2012. 90 min. inhibition, % at 9.99 µM. 350,000 tested, 0.05% active;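 active means mean replicate inhibition above about 25%, with every replicate also reaching it, limit read from the data, passing the limit was not always enough; inconclusive means only one of those two criteria met; inactive means neither criterion met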
ERAP1 HTS inh = human ERAP1 aminopeptidase inhibitors, primary screen, biochemical, single point, plate reader; AID 652197, 2013; recombinant ERAP1, Leu-AMC fluorescence, 60 min; 340,000 tested, 0.15% active; inhibition, % at 10.7 µM;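 active means mean replicate inhibition of at least 30%, or all replicates individually reaching that 30% level; inactive means mean below 30% and not every replicate reaching it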;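 further: 0% = neutral control wells and 100% = L-leucinethiol positive control wells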
AF4-AF9 inh = inhibitors of AF4 peptide binding to AF9, primary screen, biochemical, AlphaScreen, biotin-AF4 peptide, FLAG-AF9, single point. 350,000 tested, 0.47% active. Protein AF-9 (Homo sapiens), P42568. inhibition, % at 10 µM;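 active means every replicate reaching a set inhibition limit, whatever the replicate mean, cut at about 25% in these data; inconclusive means mean inhibition reaches that limit but some replicates miss it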;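 further: 0% = plate neutral control median and 100% = total signal loss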
Target sequence (P42568 whole entry, looked up): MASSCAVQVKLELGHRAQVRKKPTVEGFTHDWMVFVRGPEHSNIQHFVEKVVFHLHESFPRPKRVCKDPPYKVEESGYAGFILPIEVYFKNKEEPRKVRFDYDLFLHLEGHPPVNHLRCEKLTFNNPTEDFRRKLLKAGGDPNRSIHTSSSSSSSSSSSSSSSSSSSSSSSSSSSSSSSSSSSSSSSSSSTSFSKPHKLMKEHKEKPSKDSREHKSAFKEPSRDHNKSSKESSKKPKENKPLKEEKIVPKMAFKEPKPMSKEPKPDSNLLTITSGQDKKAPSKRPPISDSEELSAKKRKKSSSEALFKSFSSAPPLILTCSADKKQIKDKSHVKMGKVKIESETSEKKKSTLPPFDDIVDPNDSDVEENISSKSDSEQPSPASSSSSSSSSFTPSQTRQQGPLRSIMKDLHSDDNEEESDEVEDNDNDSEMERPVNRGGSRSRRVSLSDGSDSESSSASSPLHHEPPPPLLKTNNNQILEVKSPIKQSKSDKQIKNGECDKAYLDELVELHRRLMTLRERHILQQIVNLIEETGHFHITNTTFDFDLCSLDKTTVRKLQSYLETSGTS
Numbers without * were called inactive; ? = inconclusive; · = not tested or not shown.

SMILES	DENV2 CPE	PDI turbidity	ERp5 block	ERAP1 HTS inh	AF4-AF9 inh
Cc1cccc(-c2ccc(C3[C@H]4CNC[C@@H]3N4CC3CCOCC3)cc2)c1 (some centres not stated)	-2.8	·	-0.9	-0.2	2.4
CC1CCCCN1CC(=O)Nc1ccc(N2CCCCCC2)cc1 (configuration not stated)	9.6	-4.7	4.7	1.5	48.5*
O=C(COc1cc(F)ccc1[N+](=O)[O-])Nc1ccc(N2CCOCC2)cc1	?	-1.9	-6.2	6.9	3.1
COc1ccccc1CN(C)C[C@@H]1OCc2cnnn2CCCC(=O)N([C@H](C)CO)C[C@@H]1C	3.8	·	-1.4	0.9	-0.6
C[C@@H]1CN([C@H](C)CO)C(=O)c2cc(-c3ccc(C#N)cc3)cnc2O[C@@H]1CN(C)Cc1ccccn1	?	·	1.8	-1.1	3.6
O=C(C[C@@H]1C[C@H]2c3cc(NS(=O)(=O)c4ccccc4)ccc3O[C@H]2[C@H](CO)O1)NC1CCCCC1	-0.5	·	35.0*	-1.7	1.3
COc1ccc(CN(C)C[C@@H]2Oc3c(NC(=O)C4CCCCC4)cccc3C(=O)N([C@@H](C)CO)C[C@@H]2C)cc1	-12.8	·	-2.9	7.1	1.8
COCC(=O)N1[C@@H](CO)[C@@H](c2ccccc2)C12CN(C(=O)NC1CCCC1)C2	-3.0	·	-2.0	-1.6	-3.6
C[C@@H]1CN([C@H](C)CO)S(=O)(=O)c2ccc(-c3ccc(C#N)cc3)cc2O[C@H]1CN(C)C	-0.2	·	-3.8	-1.5	-0.1
CCn1c(SCC(=O)N2c3ccccc3Sc3ccccc32)nnc1-c1ccco1	·	4.5	-0.5	-0.4	·
CC(C)(C)OC(=O)NCCOCCOCCNc1ncnc2ccc(Br)cc12	20.1*	·	-3.7	0.9	-4.4
Cc1ccc2ccc(C(Nc3ccccc3)c3ccccc3)c(O)c2n1 (configuration not stated)	35.4*	·	2.3	-7.2	6.1
C[C@@H]1CCCCO[C@H](CN(C)CC2CCCCC2)[C@@H](C)CN([C@H](C)CO)C(=O)c2cc(NC(=O)Nc3ccccc3)ccc2O1	20.5*	·	1.6	-0.1	6.1
CC(NC(=O)CSc1ncccn1)c1ccc2c(c1)OCO2 (configuration not stated)	4.1	2.9	0.9	1.9	6.7
COc1cccc(C(=O)Nc2ccc3c(c2)C(=O)N(C)C[C@H](OC)[C@@H](C)CN(C(C)=O)[C@H](C)CO3)c1	64.5*	·	-2.6	11.6	0.6
Cc1ccc(OCCNC(=O)c2cccc(S(=O)(=O)NCc3ccccc3)c2)cc1	6.9	4.7	2.6	1.9	6.1
CO[C@H]1CN(C)C(=O)c2cc(NS(=O)(=O)c3ccccc3)ccc2OC[C@H](C)N(C)C[C@H]1C	27.0*	·	2.3	0.0	0.8
CC(C)Oc1ccc(C(=O)OC(C)C(=O)NC2CCCCC2C)cc1 (configuration not stated)	-3.7	-14.9	3.6	0.8	0.1
C[C@@H]1CCCCO[C@H](CN(C)Cc2ccc(C(F)(F)F)cc2)[C@H](C)CN([C@H](C)CO)C(=O)c2cc(NS(=O)(=O)c3ccc(F)cc3)ccc2O1	30.0*	·	0.8	-3.4	-1.3
C[C@@H]1CN([C@@H](C)CO)C(=O)c2cc(C#CC3CCCCC3)cnc2O[C@@H]1CN(C)S(=O)(=O)c1ccccc1	5.7	·	28.6*	-1.6	-1.0
Cc1cccc(NNC(=O)C(=O)NNc2cccc(C)c2)c1	?	2.6	5.5	·	-1.4
Cc1noc(C)c1NC(=O)N(C)C[C@@H]1Oc2c(NC(=O)C3CC3)cccc2C(=O)N([C@H](C)CO)C[C@@H]1C	0.9	·	5.1	0.4	-1.9
CCNC(=O)C[C@H]1CC[C@@H]2[C@H](COC[C@H](O)CN2C(=O)C2CCCC2)O1	-8.2	·	4.8	0.7	0.7
CCS(=O)(=O)Nc1ccc2c(c1)C(=O)N(C)C[C@H](OC)[C@H](C)CN(C(=O)COC)[C@@H](C)CO2	-7.2	·	0.2	0.1	0.2
COc1ccccc1CN(C)C[C@H]1OCc2ccccc2-c2c(n(C)c3ccccc23)C(=O)N([C@H](C)CO)C[C@H]1C	26.6*	·	0.2	-0.5	7.5
SMILES	DENV2 CPE	PDI turbidity	ERp5 block	ERAP1 HTS inh	AF4-AF9 inh
CC[C@]12c3[nH]c4cc(CCC(=O)N(C)C)ccc4c3CCN1C(=O)[C@@H](CC(=O)NCCC1=CCCCC1)C[C@@H]2C(=O)N1CCN(C(=O)c2ccco2)CC1	24.9*	1.2	-1.5	-3.0	1.2
CCC(=O)Nc1ccc2c(c1)C(=O)N(C)C[C@H](OC)[C@@H](C)CN(C(=O)CC)[C@@H](C)CO2	62.6*	·	1.3	-1.8	0.6
C#CCOCCOCCOCCNc1nc(N2CCN(C(=O)CCCCCCCCCCNC(=O)[C@H](CCCCN)n3cc(CCO)nn3)CC2)nc(N2CCN(C(=O)CCCCCCCCCCNC(=O)[C@H](CCCCN)n3cc(CCCC(=O)O)nn3)CC2)n1	·	4.1	2.8	7.7	55.4*
O=C(NC1CCN(Cc2ccccc2)CC1)c1ccc(CS(=O)c2ccccc2Cl)o1 (configuration not stated)	70.4*	0.2	0.5	-4.4	1.5
C#CCOCCOCCOCCNc1nc(N2CCN(C(=O)CCCCCCCCCCNC(=O)[C@@H](CCC(=O)O)n3cc(CCCCCN)nn3)CC2)nc(N2CCN(C(=O)CCCCCCCCCCNC(=O)[C@H](CO)n3cc(CCCCCN)nn3)CC2)n1	·	-1.6	·	·	·
Cc1ccc(S(=O)(=O)N(C)C[C@H]2OCCCC[C@@H](C)Oc3ccc(NS(=O)(=O)c4c(C)noc4C)cc3C(=O)N([C@@H](C)CO)C[C@@H]2C)cc1	29.5*	·	0.6	-2.9	0.5
CNC[C@H]1Oc2ccc(NS(=O)(=O)c3cn(C)cn3)cc2C(=O)N([C@H](C)CO)C[C@@H]1C	3.8	·	3.7	0.7	-3.1
Nc1nc(NCC2CCCO2)nc(Nc2cccc(F)c2)c1[N+](=O)[O-] (configuration not stated)	2.6	2.5	-0.9	1.5	31.0*
Cc1noc(C)c1S(=O)(=O)Nc1ccc2c(c1)CC(=O)N([C@H](C)CO)C[C@H](C)[C@H](CN(C)S(=O)(=O)c1ccccc1)O2	-0.5	·	1.1	0.0	-1.8
O=C(C[C@H]1CC[C@@H](NC(=O)c2cnccn2)[C@H](CO)O1)NCc1ccccc1F	5.2	·	1.6	1.3	-5.7
CC(=O)N1[C@H](CO)[C@@H](c2ccc(C3=CCCCC3)cc2)[C@@H]1CNC(=O)CN(C)C	21.7*	·	6.2	·	7.2
CCCN=C1N(CC)C[C@@H]2[C@@H]3C(=O)N(C)C(=O)[C@@H]3[C@](CC)(C(=O)OC)N12	27.9*	23.0	-19.6	-3.4	-2.1
Cc1cccc(S(=O)(=O)N2CC[C@@H]3[C@H]2c2cc(-c4ccccc4F)ccc2N[C@@H]3CO)c1	40.0*	·	·	·	·
Cc1cc(N2CCN(c3ncccn3)CC2)nc2c(C)cccc12	2.9	-12.3	5.3	-2.4	41.1*
CCN(Cc1nc2cc(Cl)ccc2c(=O)[nH]1)C(=O)c1cc(C2CC2)nn1-c1ccccc1	-4.9	-0.8	4.7	-1.1	0.8

High-throughput results from PubChem BioAssay.
